Data published in PubChem BioAssay AID504333 (National Center for Advancing Translational Sciences (NCATS), 2011).
The campaign covered roughly 360,000 compounds. About 16,000 (4.4%) were called active. A call without a number means that no potency is given here. Not shown: some 9% with an inconclusive outcome. The sample holds actives, similar compounds and a random draw of the others, so the mix is not that of the screen. Calls come from the whole dose curve; as a rule, active = well fitted inhibition curve with a large enough effect; inconclusive = small, poorly fitted or top-dose-only effect; inactive = no such curve, though single readings can be large or run the other way.

Target: Bromodomain adjacent to zinc finger domain protein 2B (Homo sapiens) (UniProt Q9UIF8)
Experiment: qHTS Assay for Inhibitors of BAZ2B; note: nearly all actives have a fitted effect of over 60% in size
Details: AlphaScreen BAZ2B-H3K14Ac peptide displacement; series mostly up to 114 µM
How it was run: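 Compounds, titrated to a top concentration of 110 uM, were incubated 30 min at room temperature with preformed BAZ2B/acetyl-K14 H3 peptide complex (50 nM each). Proximity signal was measured by AlphaScreen after 20 min with beads.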
Potency is the fitted concentration of half-maximal effect.

Sequence of Bromodomain adjacent to zinc finger domain protein 2B (Homo sapiens) (Q9UIF8 whole entry, looked up, the tested form may be a part): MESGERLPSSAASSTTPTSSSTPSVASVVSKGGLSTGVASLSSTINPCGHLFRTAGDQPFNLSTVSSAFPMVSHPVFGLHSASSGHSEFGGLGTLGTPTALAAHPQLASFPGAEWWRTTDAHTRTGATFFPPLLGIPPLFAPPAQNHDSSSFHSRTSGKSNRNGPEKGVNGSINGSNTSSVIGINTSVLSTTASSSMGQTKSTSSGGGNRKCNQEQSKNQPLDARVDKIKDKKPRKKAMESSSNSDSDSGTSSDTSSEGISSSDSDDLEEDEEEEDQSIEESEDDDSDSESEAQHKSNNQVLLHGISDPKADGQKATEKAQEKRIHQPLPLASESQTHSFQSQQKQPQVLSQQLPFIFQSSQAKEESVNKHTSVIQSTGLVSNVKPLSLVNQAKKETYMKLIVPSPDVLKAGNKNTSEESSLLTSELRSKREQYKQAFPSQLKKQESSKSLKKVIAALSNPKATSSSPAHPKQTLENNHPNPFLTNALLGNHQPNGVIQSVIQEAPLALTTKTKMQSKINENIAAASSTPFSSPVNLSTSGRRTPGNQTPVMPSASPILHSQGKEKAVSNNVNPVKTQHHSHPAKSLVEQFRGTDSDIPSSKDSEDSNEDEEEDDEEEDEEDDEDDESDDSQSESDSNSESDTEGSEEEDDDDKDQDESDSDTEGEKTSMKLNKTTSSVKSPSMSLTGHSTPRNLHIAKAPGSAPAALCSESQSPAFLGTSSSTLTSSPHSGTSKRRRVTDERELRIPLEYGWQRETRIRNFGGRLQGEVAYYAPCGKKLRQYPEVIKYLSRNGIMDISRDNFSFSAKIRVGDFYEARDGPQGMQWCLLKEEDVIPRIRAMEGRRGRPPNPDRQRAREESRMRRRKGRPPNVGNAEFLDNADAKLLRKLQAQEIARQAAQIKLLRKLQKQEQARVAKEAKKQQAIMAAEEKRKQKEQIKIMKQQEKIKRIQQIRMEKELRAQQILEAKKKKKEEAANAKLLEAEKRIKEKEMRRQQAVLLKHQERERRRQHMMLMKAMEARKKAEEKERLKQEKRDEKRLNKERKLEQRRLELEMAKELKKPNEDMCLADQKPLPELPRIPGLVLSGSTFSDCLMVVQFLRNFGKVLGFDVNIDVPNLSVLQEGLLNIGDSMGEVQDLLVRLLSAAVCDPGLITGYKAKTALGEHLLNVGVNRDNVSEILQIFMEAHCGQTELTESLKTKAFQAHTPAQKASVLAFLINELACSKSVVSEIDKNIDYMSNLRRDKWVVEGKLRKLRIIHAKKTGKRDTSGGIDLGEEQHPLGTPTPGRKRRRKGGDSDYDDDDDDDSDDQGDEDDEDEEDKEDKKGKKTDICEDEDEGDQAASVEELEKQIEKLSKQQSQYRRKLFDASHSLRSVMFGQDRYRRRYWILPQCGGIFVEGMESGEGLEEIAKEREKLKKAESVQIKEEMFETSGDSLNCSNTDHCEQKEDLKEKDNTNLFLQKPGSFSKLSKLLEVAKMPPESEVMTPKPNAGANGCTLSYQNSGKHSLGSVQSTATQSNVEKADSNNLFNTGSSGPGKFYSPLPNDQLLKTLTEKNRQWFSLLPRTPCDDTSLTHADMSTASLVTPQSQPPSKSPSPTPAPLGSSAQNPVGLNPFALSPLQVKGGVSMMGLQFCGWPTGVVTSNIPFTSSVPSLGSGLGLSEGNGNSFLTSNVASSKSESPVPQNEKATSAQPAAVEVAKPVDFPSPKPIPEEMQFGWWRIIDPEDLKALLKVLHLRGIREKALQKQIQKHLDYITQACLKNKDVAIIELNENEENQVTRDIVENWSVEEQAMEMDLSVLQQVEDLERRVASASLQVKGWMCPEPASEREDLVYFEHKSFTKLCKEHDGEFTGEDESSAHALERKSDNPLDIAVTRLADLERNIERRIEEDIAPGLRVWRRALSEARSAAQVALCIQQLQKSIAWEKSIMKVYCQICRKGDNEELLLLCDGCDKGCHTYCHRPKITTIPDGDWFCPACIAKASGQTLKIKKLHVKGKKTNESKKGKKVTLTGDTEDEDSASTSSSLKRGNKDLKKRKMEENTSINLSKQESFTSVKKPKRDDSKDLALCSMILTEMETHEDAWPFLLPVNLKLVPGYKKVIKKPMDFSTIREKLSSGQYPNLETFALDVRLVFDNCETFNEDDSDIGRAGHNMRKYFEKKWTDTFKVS

SMILES | Potency
O=C(COC(=O)c1cnc(Cl)c(Cl)c1)NCc1ccco1 | 50.1 µM (active)
COc1ccc(Cn2ccc3nc(C)c(C(=O)Nc4ccc(C)c(F)c4)cc3c2=O)cc1 | inactive
Cc1ccc(-c2cc(C(=O)Nc3nn[nH]n3)c3ccccc3n2)c(C)c1 | inactive
CN=c1scc(-c2cc(OC)ccc2OC)n1/N=C/c1c(C)[nH]c2ccccc12 | 35.5 µM (active)
N#Cc1c2c(c(-c3ccccc3)[nH]c1=O)CCCC2 | inactive
Cc1ccc(NC(=O)NC(C)c2c(-n3cccc3)sc(C)c2C)c(C)c1 (centres undefined) | inactive
COc1cc(CNC(=O)c2cc3n(n2)CCCN(Cc2cccc(F)c2)C3=O)cc(OC)c1OC | inactive
CCn1c(=O)c(=O)n(CC)c2cc(N3CCCCC3)c(NC(=O)c3cccc(F)c3)cc21 | inactive
CCOc1ccc(C(=O)c2cn(Cc3ccc(F)cc3)c3ccc(F)cc3c2=O)cc1 | inactive
N#Cc1ccccc1Cn1cnc2nc3c(cc2c1=O)CCCC3 | inactive
Cc1cccc(C)c1NC(=O)CNC(=O)c1ccc2c(c1)OCCO2 | inactive
CC(=O)c1ccc(NC(=O)CSc2nnc(NC(=O)Nc3ccccc3)s2)cc1 | inactive
COc1ccc(-c2nc(SCC(=O)N3CCCCC3C)n[nH]2)cc1 (centres undefined) | inactive
CCOc1cc(CNn2c(C)nnc2SCC(=O)NC(C)(C)C)ccc1OCC(=O)NC(C)(C)C | inactive
COc1cccc(OC)c1C(=O)NC(=S)NCc1ccco1 | 79.4 µM (active)
Cc1ccc(CN2COc3cc(C)c4c(oc(=O)c5ccccc54)c3C2)cc1 | inactive
Cc1oc2cc([N+](=O)[O-])c(O)c([N+](=O)[O-])c2c1C(=O)c1ccc(Br)cc1 | 35.5 µM (active)
O=C(NCCC1=CCCCC1)c1ccc2c(c1)N(Cc1ccccc1F)C(=O)c1ccccc1S2(=O)=O | inactive
CC1CCN(S(=O)(=O)c2ccc3c(c2)N(CC(=O)NCCc2ccccc2)C(=O)CO3)CC1 | inactive
O=C(CSc1ncc(S(=O)(=O)c2ccc(Br)cc2)c(=O)[nH]1)Nc1ccc2c(c1)OCCO2 | inactive
Cc1ccc(S(=O)(=O)N(Cc2nc(-c3ccc(Cl)cc3)no2)C2CCCCC2)cc1 | inactive
COc1cc(C(CC(=O)NCCC(C)C)N2Cc3ccccc3C2=O)cc(OC)c1OC (centres undefined) | inactive
Cc1ccc(Cl)cc1N1CCN(C(=O)CN2C(=O)COc3ccc(S(=O)(=O)N4CCOCC4)cc32)CC1 | inactive
Cn1c(C(=O)N2CCCC(C(=O)NCc3ccccc3)C2)cc2sccc21 (centres undefined) | inactive
COc1cccc(CNC(=O)Cn2c(=O)c3cccn3c3ccc(F)cc32)c1OC | inactive
CCN1CCN(C(c2cccnc2)c2cc(Cl)c3cccnc3c2O)CC1 (centres undefined) | 11.2 µM (active)
COc1ccc(-c2nc(S(=O)(=O)c3ccccc3)c(N3CCCCC3)o2)cc1 | inactive
CCOc1ccc(CNC(=O)C2CCN(c3nnc(-n4cccc4CNc4ccc(C)cc4)s3)CC2)cc1OC | inactive
Cc1cccc(C)c1NC(=O)CSc1ccc([N+](=O)[O-])cn1 | inactive
